Source: PubChem BioAssay (National Center for Advancing Translational Sciences (NCATS))
Compounds with a hit are over-represented: about 10% of the library has one in this group of screens.
ALDH1A1 inh: inhibitors of human aldehyde dehydrogenase 1A1 | 7.3% of 220,000 active | Potency, µM (highest dose often 75.3 µM), most hits filed as inhibitors | Purified ALDH1A1, NADH fluorescence, propionaldehyde substrate
HPGD inh: blocks human HPGD enzyme activity; Potency, µM, most hits filed as inhibitors; AID 894; P15428; 4.3% of 150,000 active; purified HPGD, NADH fluorescence kinetic, PGE2 substrate
Target sequence (P15428 whole entry, looked up): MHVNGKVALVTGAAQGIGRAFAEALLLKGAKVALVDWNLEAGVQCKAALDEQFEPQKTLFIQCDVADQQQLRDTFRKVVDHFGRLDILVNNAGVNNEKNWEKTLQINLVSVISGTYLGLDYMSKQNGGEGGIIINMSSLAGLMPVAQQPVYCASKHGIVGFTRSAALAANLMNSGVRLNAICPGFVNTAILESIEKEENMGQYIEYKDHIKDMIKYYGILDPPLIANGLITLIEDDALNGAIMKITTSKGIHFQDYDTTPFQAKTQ
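20 nM HPGD preincubated 15 min at room temperature with compound in 50 mM Tris-HCl pH 8, 0.01% Tween 20. Started with 1 mM NAD+ and 30 uM prostaglandin E2; NADH fluorescence (360/450 nm) read 5 times over 30-s intervals, last minus first.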
Lamin A splicing: changes lamin A minigene splicing in HeLa cells; HeLa LMNA splicing GFP/RFP minigene ratio, 48 h; Potency, µM (highest dose often 46.1 µM), actives largely listed as inhibitors; 0.01% of 200,000 active; active = well fitted inhibition curve with a large enough effect in the signal ratio, with a control signal flat, not every such curve was filed as active; inconclusive = small, poorly fitted or top-dose-only effect, or effect the other way, or a change in a side signal; the % refers to the signal ratio
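Read-out is the ratio of GFP to DsRed2 object intensity, acquired by 488 nm laser-scanning cytometry on HeLa lamin A-EGFP minigene reporter cells. Compound incubation 48 hrs at 37 °C in Opti-MEM with 2% FBS; DMSO 0.5% final.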
PNC assembly inh: inhibitors of perinucleolar compartment assembly. PC3M PTB-GFP, PNC prevalence imaging, 16 h; active compounds read low. activity change (PNC), negative = inhibition, % at 10 µM. 3.1% of 140,000 active;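 active = readout at or below -70, meaning at least 70% loss of cells showing the perinucleolar compartment, a nuclear body marking cancer cells; inconclusive = readout between -30 and a set limit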
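Compounds are pinned in duplicate onto adhered PC3M cells stably expressing GFP-tagged PTB and incubated 16 h at 37 C. Cells are then fixed, nuclei stained with Hoechst, and PNC-positive cells counted.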
Luc counter: counter-screen: inhibitors of Kinase-Glo firefly luciferase. Q27757. Kinase-Glo luciferase, ATP luminescence, 8 min. Potency, µM (top dose mostly 38.3 µM), hits mostly inhibitors. 0.28% of 200,000 active; active = well fitted inhibition curve with a large enough effect; inconclusive = small, poorly fitted or top-dose-only effect; note: nearly all actives have a fitted effect of over 60% in size
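Compound is pinned into ATP-containing buffer (10 uM ATP, imidazole pH 7.2, 7 mM MgCl2). Kinase-Glo luciferase reagent is then added. Light output is recorded following an 8-min room-temperature incubation.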
Numbers stand for hits; - = inactive; ? = inconclusive; . = no result shown; ! = not active in a repeat; [ ] = another dose, or the depositor's remark. Unless noted, calls come from the whole dose curve; as a rule, active = well fitted inhibition curve with a large enough effect (not every such curve was filed as active); inconclusive = small, poorly fitted or top-dose-only effect, or another doubt; inactive = no such curve, though single readings can be large or run the other way.

SMILES	ALDH1A1 inh	HPGD inh	Lamin A splicing	PNC assembly inh	Luc counter
COc1cccc(NC(=O)CSc2nnc(NC(=O)NC3CCCCC3)s2)c1	.	.	-	.	.
O=C(CN1CCN(c2ccccc2)CC1)Nc1ccc2c(c1)OCCO2	-	.	-	.	-
O=C(NNC(=O)c1cccnc1)NC12CC3CC(CC(C3)C1)C2	-	-	-	-80.8	-
CCOC(=O)c1cnc(-n2nc(C)cc2C)nc1Nc1ccc(O)cc1	-	.	.	.	.
O=[N+]([O-])/C(C(Cl)=C(Cl)Cl)=C(\Nc1ccc(F)cc1)n1cncn1	13µM	28µM	?	-	-
OCCN1CCN(CC(O)COc2ccc(C34CC5CC(CC(C5)C3)C4)cc2)CC1 (centres undefined)	-	.	.	.	-
C/C(CC(=O)Nc1ccccc1Cl)=N\NC(=O)C(=O)NCCO	10µM	.	-	.	-
O=C(O)c1cnc(-c2ccccc2)nc1Sc1ccccc1Cl	-	14.1µM	-	-	-
CC(C)c1ccc(-n2cnn(-c3ncccc3[N+](=O)[O-])c2=O)cc1	14µM	.	.	.	-
O=C1CC(Nc2ccc(N3CCOCC3)cc2)C(=O)N1c1ccccc1F (centres undefined)	14.1µM	-	-	-	-
Cc1cc2c(cc1S(=O)(=O)N(C)CC(=O)Nc1ccc(C#N)cc1)OCC(=O)N2	.	.	-	.	.
CCOC(=O)c1c(NC(=O)CN(C)C)sc(C(=O)N(CC)CC)c1C	?	-	-[0.0737 µM]	-	-
CC(C)[C@H](NC(=O)c1ccco1)C(=O)OCC(=O)N1CC(=O)Nc2ccccc21	14µM	.	-	.	-
Cn1cccc1C(C(=O)NC1CCCCC1)N(C(=O)Cc1cccs1)C1CC1 (centres undefined)	-	-	-	-	-
S=c1[nH]nc(COc2ccccc2)n1/N=C/c1cccnc1	-	14µM	-	-	-
Clc1cccc(-c2nnc3sc(-c4ccc5c(c4)OCO5)nn23)c1	20µM	.	-	-	.
CC(=O)Nc1ccc(OC(=O)c2ccccc2O)cc1	-	?	.	.	-
Cc1cccc(CN2CCc3c(OCC(=O)NCc4ccco4)cccc3C2=O)c1	22µM	-	-	-	-
O=C(COC(=O)c1ccco1)Nc1ccc2c(c1)OCCO2	-	-	?	-	-
CC(C)N1C(=O)/C(=C\c2nc3ccccc3c(=O)[nH]2)c2ccccc21	13µM	-	?	-	-
COc1cccc([C@@H]2Oc3ccc(Br)cc3C(=O)[C@H]2OC(=O)NS(=O)(=O)c2ccc(C)cc2)c1	-	-	.	.	-
O=S(=O)(c1ccc2oc(=S)[nH]c2c1)N1CCCCC1	20µM	.	.	.	.
Cc1ccc2c(CSc3nnc4ccccn34)cc(=O)oc2c1C	?	-	-	-	-
CC(C)(C)n1nnnc1C(c1ccc(Cl)cc1)N1CCCc2ccccc21 (centres undefined)	-	-	-	-88	-
NNC(=O)c1ccc(OCc2nc3ccccc3[nH]2)cc1	?	-	.	.	-[7.66 µM]
SMILES	ALDH1A1 inh	HPGD inh	Lamin A splicing	PNC assembly inh	Luc counter
Cc1cc2nc(-c3ccc(SCC(=O)N4CCN(C(=O)c5ccco5)CC4)nc3)[nH]c2cc1C	?	?	?	-	?
Cc1ccc(NC(=O)c2cn(CCC#N)nc2-c2cccs2)c([N+](=O)[O-])c1	?	-	-	-112	-
CN1CCCc2cc(C=O)ccc21	0.199µM	?	-	-	-
O=C(CN1CCCCCC1)Nc1ccc(S(=O)(=O)N2CCOCC2)cc1	-	.	.	.	-
Cc1ccc(CNC(=O)c2ccc(Br)o2)cc1	15.8µM	3.16µM	-	-	-
CC(CN(C)C)NC(=O)c1ccc(-n2c(=O)c(=O)[nH]c3ccccc32)cc1 (centres undefined)	-	-	.	.	-
Cc1cccc2cc(CN(CC3CCCO3)C(c3nnnn3Cc3ccco3)C(C)C)c(=O)[nH]c12 (centres undefined)	6.31µM	-	?	-	-
COc1ccc(-n2c(SCC(=O)N3CCCCC3)nc(O)cc2=O)cc1	22.4µM	-	-	-	-
COc1cccc(N=CC2=C(O)CC(C)(C)CC2=O)c1	8.91µM	-	-	-113.4	-
CC(CCc1ccccc1)NC(=O)C1CCN(C(=O)c2sccc2-n2cccc2)CC1 (centres undefined)	0.355µM	-	-	-	-
CCn1nnc(NC(=O)c2cccnc2)n1	-	25µM	-	-	-
CCn1c(=S)[nH]c2cc(S(=O)(=O)N3CCCCC3)ccc21	7.1µM	-	?	-	-
CCc1ccc2[nH]c(=O)c(CN(Cc3ccccc3OC)Cc3nnnn3Cc3ccco3)cc2c1	25.1µM	-	?	-	-
CCn1c(COc2ccccc2)nnc1SCC(=O)C(C)(C)C	?	-	?	-97	-
COc1ccc(-c2ccc(NS(=O)(=O)c3cc(C)c(C)cc3C)cc2)nn1	.	.	-	.	.
Nc1nc(CSc2nc3ccccc3s2)nc(N2CCOCC2)n1	-	.	.	.	-
CCCCCCCCCCCCC/C=C/[C@@H](O)C(CO)NC(C)=O (some centres undefined)	-	-	.	.	-
CCc1cnc2c(c1SCc1cc(OC)cc(OC)c1)c(=O)n(C)c(=O)n2C	.	.	-	.	.
CCC(C)(C)NC(=O)C(c1ccc(C)cc1)N(Cc1ccco1)C(=O)Cn1nnc2ccccc21 (centres undefined)	-	-	-	-100	-
Cc1ccc(C)c(C(=O)CSc2nnnn2C(C)C)c1	?	-	-	?	-
O=C(C1=NN[C@@H]2C(=O)N(c3ccccc3C(F)(F)F)C(=O)[C@H]12)C(c1ccccc1)c1ccccc1	?	-	-	-	-
COc1ccc(NC(=O)CCS(=O)(=O)c2cccc3nonc23)c(OC)c1	?	-	-	?	-
CCC(C)NC(=O)c1ccc(COc2ccccc2Cl)cc1 (centres undefined)	-	20µM	-	-	-
COc1ccc(-n2ncc(C(=O)NCCCN3CCCCC3)c2C2CCN(C(=O)OC(C)(C)C)CC2)cc1	.	.	-	.	.
COc1ccc(-c2nc3c(c4c2C[C@H](c2ccccc2)OC4)CN(S(=O)(=O)c2ccc(C)cc2)CC3)c(C)c1	?	-	?	.	-[7.66 µM]
Cc1ccc(S(=O)(=O)/N=C2/C=C(Sc3ncn[nH]3)C(=O)c3ccccc32)c(C)c1	13µM	1.4µM	?	-	-
